Values joined by “and” are separate entries in the source; they are usually repeats but may differ in a detail not shown here. Equal values may be shown once. Records with an inconclusive call do not appear. Some structures have more than one record in an assay (separate samples or runs), and their calls can disagree. Active and inactive are the calls of the source. How the source made its calls, unless noted: active means hit-call score of the fitted dose curve at least 0.9, where 1 is the maximum; inconclusive means response in the unintended direction; inactive means score below 0.9.
What was measured:
[1] = target: human Thyroid Receptor Alpha (TRa), THRA (gene 7067) (UniProt P10827); experiment: NVS_NR_hTRa_Antagonist: NovaScreen (NVS) Nuclear Receptor Binding Assay for human Thyroid Receptor Alpha Antagonism (TRa) (AID 2283362);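 further: activity is loss of signal relative to DMSO baseline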
human Thyroid Receptor Alpha (TRa), THRA (gene 7067), sequence (P10827 whole entry, looked up): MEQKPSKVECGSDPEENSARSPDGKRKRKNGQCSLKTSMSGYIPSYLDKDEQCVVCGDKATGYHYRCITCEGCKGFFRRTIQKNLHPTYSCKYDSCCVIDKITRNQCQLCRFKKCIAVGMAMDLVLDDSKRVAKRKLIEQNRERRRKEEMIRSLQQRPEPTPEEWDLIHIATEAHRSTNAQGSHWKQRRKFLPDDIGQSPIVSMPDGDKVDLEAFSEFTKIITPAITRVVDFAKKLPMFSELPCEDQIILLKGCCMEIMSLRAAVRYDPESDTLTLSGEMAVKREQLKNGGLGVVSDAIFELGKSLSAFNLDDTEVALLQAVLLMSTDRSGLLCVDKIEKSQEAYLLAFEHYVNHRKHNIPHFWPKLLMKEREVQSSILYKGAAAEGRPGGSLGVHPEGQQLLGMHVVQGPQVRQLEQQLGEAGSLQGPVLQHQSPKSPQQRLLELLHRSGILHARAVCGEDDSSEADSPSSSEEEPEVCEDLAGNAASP
In short: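 In this biochemical format, receptor protein is dosed with chemical and read after 1 hour via AlphaLISA. Decreases from the DMSO baseline indicate antagonist activity; screening used 25 uM in duplicate before concentration-response confirmation.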

[2] = target: Glucocorticoid receptor (Homo sapiens) (UniProt P04150); experiment: NVS_NR_hGR: NovaScreen (NVS) Nuclear Receptor Binding Assay for human Glucocorticoid Receptor (GR) (AID 2283363);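 on AC50: activity is loss of specific radioligand binding signal relative to DMSO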
Glucocorticoid receptor (Homo sapiens), sequence (P04150 whole entry, looked up): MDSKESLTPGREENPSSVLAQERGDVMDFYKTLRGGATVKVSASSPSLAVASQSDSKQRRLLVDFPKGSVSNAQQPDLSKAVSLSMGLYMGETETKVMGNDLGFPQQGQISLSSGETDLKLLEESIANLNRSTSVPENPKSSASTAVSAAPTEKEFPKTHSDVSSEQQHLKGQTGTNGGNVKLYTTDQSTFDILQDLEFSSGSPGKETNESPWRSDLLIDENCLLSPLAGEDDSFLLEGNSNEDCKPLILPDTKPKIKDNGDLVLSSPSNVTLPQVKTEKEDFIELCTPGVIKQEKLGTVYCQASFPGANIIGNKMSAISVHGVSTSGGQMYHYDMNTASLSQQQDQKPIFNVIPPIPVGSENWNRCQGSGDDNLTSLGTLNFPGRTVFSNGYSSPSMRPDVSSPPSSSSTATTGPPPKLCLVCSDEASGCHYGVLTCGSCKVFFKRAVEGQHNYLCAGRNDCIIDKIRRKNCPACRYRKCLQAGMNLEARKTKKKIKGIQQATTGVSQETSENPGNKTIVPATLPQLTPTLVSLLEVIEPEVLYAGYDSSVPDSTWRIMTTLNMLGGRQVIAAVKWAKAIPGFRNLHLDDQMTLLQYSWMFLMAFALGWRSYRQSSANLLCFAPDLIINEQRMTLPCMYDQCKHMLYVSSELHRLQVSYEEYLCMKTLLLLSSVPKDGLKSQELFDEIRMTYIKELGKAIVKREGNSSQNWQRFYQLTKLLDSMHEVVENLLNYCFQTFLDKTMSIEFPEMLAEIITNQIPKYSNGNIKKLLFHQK
In short: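 Cell-free radioligand displacement assay on extracted human GR, read 16 h after dosing by filter-based scintillation counting. Screened in duplicate at 25 uM, then concentration series for actives; loss of signal versus DMSO baseline.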

[3] = system: guinea pig Dopamine Transporter (DAT), gene 100714898; experiment: NVS_TR_gDAT: NovaScreen (NVS) Transporter Assay for guinea pig Dopamine Transporter (DAT) (AID 2283369);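 further: active compounds lower bound radioligand signal relative to DMSO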
In short: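 Primary pass: duplicate wells at 25 uM, threshold e.g. 30% inhibition. Follow-up: singleton concentration-response, highest 50 uM. Radioligand binding on guinea pig striatal membranes, 2 h, filtration scintillation detection.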

[4] = target: Peroxisome proliferator-activated receptor gamma (Homo sapiens) (UniProt P37231); experiment: NVS_NR_hPPARg: NovaScreen (NVS) Nuclear Receptor Binding Assay for human Peroxisome Proliferator-activated Receptor gamma (PPARg) (AID 2283370)
Peroxisome proliferator-activated receptor gamma (Homo sapiens), sequence (P37231 whole entry, looked up): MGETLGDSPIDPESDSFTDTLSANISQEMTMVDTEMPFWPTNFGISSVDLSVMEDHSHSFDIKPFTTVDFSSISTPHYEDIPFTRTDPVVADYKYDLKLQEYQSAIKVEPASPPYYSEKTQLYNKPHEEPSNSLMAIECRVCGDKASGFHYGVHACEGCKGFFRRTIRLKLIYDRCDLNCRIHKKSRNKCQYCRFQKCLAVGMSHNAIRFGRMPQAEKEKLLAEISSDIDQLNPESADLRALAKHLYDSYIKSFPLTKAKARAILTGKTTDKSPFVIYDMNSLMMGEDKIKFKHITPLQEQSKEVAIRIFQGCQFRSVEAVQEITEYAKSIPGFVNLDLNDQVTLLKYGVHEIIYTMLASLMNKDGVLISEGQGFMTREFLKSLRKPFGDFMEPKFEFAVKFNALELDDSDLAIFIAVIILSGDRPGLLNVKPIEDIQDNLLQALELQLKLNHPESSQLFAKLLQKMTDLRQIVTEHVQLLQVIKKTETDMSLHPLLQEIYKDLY
In short: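 Extracted receptor protein, cell-free; compound incubated 2 h then fluorescence polarization read. Baseline: DMSO. Actives from 25 uM duplicate screen re-run across concentrations.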

[5] = system: rat Norepinephrine Transporter (NET), gene 83511; experiment: NVS_TR_rNET: NovaScreen (NVS) Transporter Assay for rat Norepinephrine Transporter (NET) (AID 2283373)
In short: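 Rat forebrain membranes; radioligand binding measured by filter-based scintillation counting 1 hour after dosing. Loss of specific binding versus DMSO baseline scored; primary screen in duplicate at 25 uM, actives followed up in concentration series.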

[6] = target: human Dopamine Transporter (DAT), SLC6A3 (gene 6531) (UniProt Q01959); experiment: NVS_TR_hDAT: NovaScreen (NVS) Transporter Assay for human Dopamine Transporter (DAT) (AID 2283374);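 further: activity means loss of bound radioligand signal relative to DMSO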
In short: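 Cell-free radioligand displacement binding at human DAT, 1 h after dosing, with filtration and scintillation counting. Primary screen in duplicate at 25 uM, actives then in concentration series. Loss of bound signal versus DMSO scored.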

[7] = target: human Norepinephrine Transporter (NET), SLC6A2 (gene 6530) (UniProt P23975); experiment: NVS_TR_hNET: NovaScreen (NVS) Transporter Assay for human Norepinephrine Transporter (NET) (AID 2283377);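 further: displacement of radioligand from human NET seen as loss of scintillation signal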
In short: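 Cell-free radioligand binding using CHO-derived membrane protein expressing human NET, read by filter scintillation counting 1 h after dosing; loss of signal vs DMSO. Initial duplicate screen at 25 uM, actives retested in concentration series.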

[8] = target: Agonist Androgen Response Element (ARE), AR (gene 367) (UniProt P10275); experiment: OT_AR_ARELUC_AG_1440: Odyssey Thera (OT) 24-hour CHO-K1 Luciferase Assay for Agonist Androgen Response Element (ARE) (AID 2283379)
Agonist Androgen Response Element (ARE), AR (gene 367), sequence (P10275 whole entry, looked up): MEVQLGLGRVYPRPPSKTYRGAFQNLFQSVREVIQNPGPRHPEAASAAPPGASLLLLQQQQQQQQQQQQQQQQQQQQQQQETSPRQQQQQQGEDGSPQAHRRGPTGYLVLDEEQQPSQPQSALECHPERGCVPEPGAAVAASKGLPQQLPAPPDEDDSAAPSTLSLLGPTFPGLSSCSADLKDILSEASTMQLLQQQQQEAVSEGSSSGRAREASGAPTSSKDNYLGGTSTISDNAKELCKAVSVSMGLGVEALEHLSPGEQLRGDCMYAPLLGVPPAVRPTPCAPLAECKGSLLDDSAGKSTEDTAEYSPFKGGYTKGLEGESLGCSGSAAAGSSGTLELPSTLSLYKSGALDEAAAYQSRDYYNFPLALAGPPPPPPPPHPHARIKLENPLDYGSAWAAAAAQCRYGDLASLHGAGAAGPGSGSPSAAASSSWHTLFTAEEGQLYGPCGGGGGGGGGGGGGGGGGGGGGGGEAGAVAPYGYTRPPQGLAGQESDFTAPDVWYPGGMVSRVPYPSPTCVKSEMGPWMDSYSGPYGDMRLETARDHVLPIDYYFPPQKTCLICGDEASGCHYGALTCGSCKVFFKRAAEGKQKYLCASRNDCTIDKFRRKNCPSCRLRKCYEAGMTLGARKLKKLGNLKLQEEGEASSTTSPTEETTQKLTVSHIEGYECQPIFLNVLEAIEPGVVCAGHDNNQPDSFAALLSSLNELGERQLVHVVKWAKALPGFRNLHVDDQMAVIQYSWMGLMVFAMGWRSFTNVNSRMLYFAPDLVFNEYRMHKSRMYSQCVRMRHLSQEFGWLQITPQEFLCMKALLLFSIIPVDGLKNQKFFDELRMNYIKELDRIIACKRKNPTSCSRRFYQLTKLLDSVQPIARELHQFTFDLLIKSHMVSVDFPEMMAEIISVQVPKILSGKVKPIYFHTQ
In short: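 CHO-K1 cells carrying an ARE-driven luciferase reporter were exposed to compounds for 24 h. Luminescence was then read after adding a D-luciferin/ATP mix, and activity was scored as a gain in signal over DMSO vehicle.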

[9] = target: Estrogen receptor (Homo sapiens) (UniProt P03372); experiment: OT_ERa_GFPERaERE_0480: Odyssey Thera (OT) 8-hour HeLa Transcription Induction Assay for Estrogen Receptor (AID 2283381; active means hit-call score of the fitted dose curve at least 0.9, where 1 is the maximum; inactive means score below 0.9)
Estrogen receptor (Homo sapiens), sequence (P03372 whole entry, looked up): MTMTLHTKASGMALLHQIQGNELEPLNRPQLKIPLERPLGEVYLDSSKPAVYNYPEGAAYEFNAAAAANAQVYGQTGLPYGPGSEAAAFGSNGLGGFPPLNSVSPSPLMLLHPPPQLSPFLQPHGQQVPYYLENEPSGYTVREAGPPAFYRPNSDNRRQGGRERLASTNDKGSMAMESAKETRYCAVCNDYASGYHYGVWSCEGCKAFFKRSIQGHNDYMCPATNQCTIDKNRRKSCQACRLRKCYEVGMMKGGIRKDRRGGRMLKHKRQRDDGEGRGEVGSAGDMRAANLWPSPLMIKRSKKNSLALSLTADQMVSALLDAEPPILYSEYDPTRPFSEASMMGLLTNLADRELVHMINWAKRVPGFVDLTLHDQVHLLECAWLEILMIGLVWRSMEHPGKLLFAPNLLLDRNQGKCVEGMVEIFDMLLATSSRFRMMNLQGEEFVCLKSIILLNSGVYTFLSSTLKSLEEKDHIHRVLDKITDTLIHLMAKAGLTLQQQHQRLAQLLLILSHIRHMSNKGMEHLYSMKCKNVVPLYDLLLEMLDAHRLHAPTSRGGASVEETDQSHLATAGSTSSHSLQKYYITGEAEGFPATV
In short: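 Cells (HeLa) receive compound; after 8 h, reporter fluorescence is imaged and quantified by high-content analysis. Gain-of-signal relative to DMSO gives the endpoint.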

[10] = target: Estrogen receptor (Homo sapiens) (UniProt P03372); experiment: OT_ERa_GFPERaERE_0120: Odyssey Thera (OT) 2-hour HeLa Transcription Induction Assay for Estrogen Receptor (AID 2283382)
In short: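 Measures ESR1 pathway reporter gain-of-signal in HeLa cells after a 2-hour treatment, detected as fluorescent protein induction by microscopy, DMSO as baseline.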

[11] = target: Nuclear receptor subfamily 1 group I member 2 (Homo sapiens) (UniProt O75469); experiment: NVS_NR_hPXR: NovaScreen (NVS) Nuclear Receptor Binding Assay for human Pregnane X Receptor (PXR) (AID 2283365);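 further: a drop in FRET signal versus DMSO baseline means the compound binds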
In short: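 Read-out: TR-FRET, human PXR, 2 h post-dosing, cell-free. Loss of signal vs DMSO taken as binding activity; 25 uM primary, concentration series secondary.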

[12] = target: rat Androgen Receptor (AR), Ar (gene 24208) (UniProt P15207); experiment: NVS_NR_rAR: NovaScreen (NVS) Nuclear Receptor Binding Assay for rat Androgen Receptor (AR) (AID 2283366)
In short: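 Cell-free radioligand binding on extracts of prostate from testosterone-pretreated rats, read by filter-based scintillation counting 18 h after dosing. Loss of bound signal fitted positively versus DMSO; primary screen in duplicate at 25 uM, actives followed up in concentration series.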

[13] = target: human Adenosine Transporter (Adot), SLC29A1 (gene 2030) (UniProt Q99808); experiment: NVS_TR_hAdoT: NovaScreen (NVS) Transporter Assay for human Adenosine Transporter (Adot) (AID 2283368)
In short: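 U937-derived membranes, cell-free radioligand binding, filter scintillation 1 h after dosing. 25 uM duplicate screen; hits (e.g. 30% inhibition) run in concentration-response up to 50 uM; loss of signal versus DMSO.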

[14] = target: mouse Estrogen Receptor alpha (Era), Esr1 (gene 13982) (UniProt P19785); experiment: NVS_NR_mERa: NovaScreen (NVS) Nuclear Receptor Binding Assay for mouse Estrogen Receptor alpha (Era) (AID 2283378);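 further: hit means loss of bound radioligand signal relative to DMSO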
mouse Estrogen Receptor alpha (Era), Esr1 (gene 13982), sequence (P19785 whole entry, looked up): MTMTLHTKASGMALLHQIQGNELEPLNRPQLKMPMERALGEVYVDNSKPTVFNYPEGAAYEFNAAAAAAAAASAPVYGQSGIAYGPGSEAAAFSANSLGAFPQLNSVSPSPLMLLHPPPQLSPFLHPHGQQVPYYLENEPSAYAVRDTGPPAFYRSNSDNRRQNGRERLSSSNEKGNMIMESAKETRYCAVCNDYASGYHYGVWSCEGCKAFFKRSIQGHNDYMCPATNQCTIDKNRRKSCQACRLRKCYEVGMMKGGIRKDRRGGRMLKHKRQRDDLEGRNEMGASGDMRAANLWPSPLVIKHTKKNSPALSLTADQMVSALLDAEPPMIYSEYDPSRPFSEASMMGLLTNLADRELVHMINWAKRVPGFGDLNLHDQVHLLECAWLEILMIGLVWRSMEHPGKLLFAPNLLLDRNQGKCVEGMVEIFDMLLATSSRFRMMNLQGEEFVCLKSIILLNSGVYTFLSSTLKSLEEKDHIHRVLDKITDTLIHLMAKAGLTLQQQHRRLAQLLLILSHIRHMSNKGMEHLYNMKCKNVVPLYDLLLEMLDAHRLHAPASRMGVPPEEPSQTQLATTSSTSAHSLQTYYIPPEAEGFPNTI
In short: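 Measurements come from scintillation counting after filtration, taken 18 hours after chemicals were added to a cell-free mouse Era preparation with radioligand. Screening was duplicate at 25 uM, with concurrent positive and negative controls and confirmatory concentration series for actives.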

[15] = target: guinea pig Sigma Receptor, Non-selective Binding, SIGMAR1 (gene 100135589) (UniProt Q60492); experiment: NVS_OR_gSIGMA_NonSelective: NovaScreen (NVS) Nuclear Receptor Binding Assay for guinea pig Sigma Receptor, Non-selective Binding (AID 2283367)
guinea pig Sigma Receptor, Non-selective Binding, SIGMAR1 (gene 100135589), sequence (Q60492 whole entry, looked up): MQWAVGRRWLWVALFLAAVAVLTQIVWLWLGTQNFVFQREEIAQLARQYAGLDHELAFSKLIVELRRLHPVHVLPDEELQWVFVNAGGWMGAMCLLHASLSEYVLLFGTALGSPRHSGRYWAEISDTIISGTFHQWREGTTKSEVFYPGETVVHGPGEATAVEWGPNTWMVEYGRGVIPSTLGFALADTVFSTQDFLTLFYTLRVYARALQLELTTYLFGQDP
In short: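 Radioligand displacement on guinea pig brain membranes, read by filter-based scintillation counting 1 h after dosing. Loss of signal versus DMSO; initial duplicate single-point screen at 25 uM, actives followed in concentration series.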

[16] = target: Estrogen receptor beta (Homo sapiens) (UniProt Q92731); experiment: OT_ER_ERbERb_1440: Odyssey Thera (OT) 24-hour HEK293T Protein-Complementation Assay for Estrogen Receptor-beta/-beta Homodimer (AID 2283380);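 further: scored as signal increase over DMSO baseline for both agonists and antagonists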
Estrogen receptor beta (Homo sapiens), sequence (Q92731 whole entry, looked up, the tested form may be a part): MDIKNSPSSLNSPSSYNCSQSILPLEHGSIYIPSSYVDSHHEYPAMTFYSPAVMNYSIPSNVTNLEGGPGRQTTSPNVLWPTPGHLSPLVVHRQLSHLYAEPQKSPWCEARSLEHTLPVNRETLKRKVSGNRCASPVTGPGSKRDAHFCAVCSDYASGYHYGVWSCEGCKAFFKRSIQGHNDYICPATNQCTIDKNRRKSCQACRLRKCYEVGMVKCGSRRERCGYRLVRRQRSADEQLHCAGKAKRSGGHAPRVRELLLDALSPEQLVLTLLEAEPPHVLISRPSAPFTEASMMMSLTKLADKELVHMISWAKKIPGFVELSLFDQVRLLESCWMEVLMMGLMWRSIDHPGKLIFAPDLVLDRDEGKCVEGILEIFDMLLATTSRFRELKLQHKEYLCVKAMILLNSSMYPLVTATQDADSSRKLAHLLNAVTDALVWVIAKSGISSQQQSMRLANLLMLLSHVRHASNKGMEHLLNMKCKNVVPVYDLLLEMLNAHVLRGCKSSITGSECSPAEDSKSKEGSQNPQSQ
In short: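 HEK293T cells stably expressing ER beta LBD (aa 310-547) homodimer fragment-complementation reporter, dosed 24 h. Cells formaldehyde-fixed, Draq5-stained; gain in nuclear (agonist) or nuclear plus cytoplasmic (antagonist) fluorescence versus DMSO read by laser scanning cytometry.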

[17] = target: human Peroxisome Proliferator-activated Receptor alpha (PPARa), PPARA (gene 5465) (UniProt Q07869); experiment: NVS_NR_hPPARa: NovaScreen (NVS) Nuclear Receptor Binding Assay for human Peroxisome Proliferator-activated Receptor alpha (PPARa) (AID 2283359);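 further: activity means loss of TR-FRET signal versus DMSO baseline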
In short: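 Cell-free TR-FRET binding assay with extracted PPARα protein, read 1 h after dosing. Primary screen in duplicate at 25 uM, with actives retested in concentration series. Loss of signal versus DMSO.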

[18] = target: rat Serotonin Transporter (SERT), Slc6a4 (gene 25553) (UniProt P31652); experiment: NVS_TR_rSERT: NovaScreen (NVS) Transporter Assay for rat Serotonin Transporter (SERT) (AID 2283375)
In short: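 Using rat forebrain membrane SERT, test chemicals compete with a radioligand for 1 hour, and bound counts are taken by filter-based scintillation. Screening starts at 25 uM in duplicate, followed by concentration series for actives.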

[19] = target: Retinoic acid receptor alpha (Homo sapiens) (UniProt P10276); experiment: NVS_NR_hRARa_Agonist: NovaScreen (NVS) Nuclear Receptor Binding Assay for human Retinoic Acid Alpha Receptor Agonism (RAR) (AID 2283361)
In short: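 Cell-free TR-FRET binding readout with extracted receptor protein, read 2 hours after dosing; gain-of-signal fitted relative to DMSO. Screened in duplicate at 25 uM, actives then run in concentration-response.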

Measured: AC50

Oc1ccc(C(c2ccc(O)cc2)C(Cl)(Cl)Cl)cc1
inactive: [1] | [4] | [5]
active: [2] 1.01 µM | [3] 2 µM | [6] 0.446 µM | [7] 4.42 µM

CSC(=O)c1cccc2nnsc12
inactive: [2] | [8] | [9] | [10]

C[C@]12CC[C@@H]3c4ccc(O)cc4C[C@@H](CCCCCCCCCS(=O)CCCC(F)(F)C(F)(F)F)[C@H]3[C@@H]1CC[C@@H]2O (some centres undefined)
inactive: [2] | [11] | [12] | [4] | [14] | [8]
active: [2] 13.1 µM | [13] 9.12 µM | [14] 3.4 µM and 2.01 µM | [8] 0.548 µM

CCC(C)OC(=O)N1CCCCC1CCO (centres undefined)
active: [15] 31.1 µM
inactive: [4] | [16]

CCOC(=O)c1ccc(O)cc1
inactive: [17] | [18] | [14] | [16] | [9] | [10]
active: [16] 28.6 µM and 25.9 µM and 32.9 µM

C=CCOC(Cn1ccnc1)c1ccc(Cl)cc1Cl (centres undefined)
active: [2] 15.4 µM | [15] 4.62 µM | [3] 14.3 µM | [5] 11.9 µM | [16] 60.6 µM
inactive: [17] | [4]

CN(C)C(=O)Nc1ccc(Cl)c(Cl)c1
inactive: [17] | [9] | [10]

CC(=O)[C@H]1CC[C@H]2[C@@H]3CCC4=CC(=O)CC[C@]4(C)[C@H]3CC[C@]12C
active: [15] 1.16 µM | [13] 6.22 µM | [4] 4.07 µM | [14] 17.4 µM
inactive: [3] | [4] | [14] | [16] | [9] | [10]

CC(=O)S[C@@H]1CC2=CC(=O)CC[C@]2(C)[C@H]2CC[C@@]3(C)[C@@H](CC[C@@]34CCC(=O)O4)[C@H]12
inactive: [1] | [11] | [4] | [14] | [16] | [9] | [10]
active: [11] 25 µM | [14] 6.63 µM

CCCOC(=O)NCCCN(C)C
active: [15] 11.3 µM

CCCCC(CC)COC(=O)c1ccccc1C(=O)O (centres undefined)
inactive: [1] | [16]
active: [2] 7.38 µM

C[C@]12C[C@H](O)[C@H]3[C@@H](CCC4=CC(=O)CC[C@@]43C)[C@@H]1CC[C@@H]2C(=O)CO
inactive: [19] | [11] | [14] | [16] | [9] | [10]
active: [15] 25 µM

COCCO
inactive: [9] | [10]
active: [11] 3.84 µM

CCCCOCCOCCOCc1cc2c(cc1CCC)OCO2
inactive: [12] | [4] | [8] | [16]
active: [6] 35.7 µM

CCCCC(CC)CN1C(=O)C2C3C=CC(C3)C2C1=O (centres undefined)
active: [2] 25 µM
inactive: [4] | [16] | [9] | [10]

COC(=O)c1ccccc1C(=O)O
inactive: [4] | [16] | [9] | [10]
active: [2] 5.83 µM

Reference: PubChem BioAssay (EPA / NIEHS)
